From the supplement of paper PMC12669032

Legend:
Assay in all cases: growth AUC relative to DMSO control (median of replicates) (fraction); higher = more growth (less inhibition), active = hit call of the paper
Conditions in all cases: 20 µM; 24 h;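 active = AUC reduced over 20% with Padj below 0.05 in at least 2 of 3 replicates; inactive = otherwise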
[1] = system: Akkermansia muciniphila
Outline: (§1)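 Hourly OD600 readings over 24 h tracked anaerobic gut bacterial monocultures grown at 37 °C in mGAM from OD600 0.05 with 20 µM compound (1% DMSO). After the minimum OD was set to 0, area under the growth curve was normalised to the plate median of solvent-only wells, or to row and column medians on the industrial chemical plate. Values are medians of three biological replicates grown on separate days.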

[2] = system: Bacteroides caccae
Outline: as §1

[3] = system: Bacteroides clarus
Outline: as §1

[4] = system: Bacteroides dorei
Outline: as §1

[5] = system: Bacteroides stercoris
Outline: as §1

[6] = system: Bacteroides thetaiotaomicron
Outline: as §1

[7] = system: Bacteroides uniformis
Outline: as §1

[8] = system: Bifidobacterium longum subsp. longum
Outline: as §1

[9] = system: Clostridium difficile
Outline: as §1

[10] = system: Collinsella aerofaciens
Outline: as §1

[11] = system: Coprococcus comes
Outline: as §1

[12] = system: Escherichia coli ED1a
Outline: as §1

[13] = system: Escherichia coli IAI1
Outline: as §1

[14] = system: Eubacterium rectale
Outline: as §1

[15] = system: Fusobacterium nucleatum subsp. animalis
Outline: as §1

[16] = system: Lactobacillus gasseri
Outline: as §1

[17] = system: Lactobacillus paracasei
Outline: as §1

[18] = system: Odoribacter splanchnicus
Outline: as §1

[19] = system: Parabacteroides distasonis
Outline: as §1

[20] = system: Parabacteroides merdae
Outline: as §1

Measured: growth AUC

COc1ccc(/C(=C/C(=O)N2CCOCC2)c2ccc(F)cc2)cc1OC
inactive: [1] 0.998 | [2] 1.05 | [3] 0.959 | [4] 0.953 | [5] 0.921 | [6] 0.997 | [7] 0.984 | [8] 0.958 | [9] 1 | [10] 0.952 | [11] 1.02 | [12] 0.974 | [13] 1.01 | [14] 0.966 | [15] 0.955 | [16] 0.971 | [17] 0.976 | [18] 1.06 | [19] 1.01 | [20] 1.02

CCCCC(O)(Cn1cncn1)c1ccc(Cl)cc1Cl (stereo not given)
inactive: [1] 0.965 | [2] 0.944 | [3] 0.96 | [4] 0.97 | [5] 1.22 | [6] 0.92 | [7] 0.971 | [8] 1.02 | [9] 0.92 | [10] 1 | [11] 0.946 | [12] 0.987 | [13] 0.996 | [15] 1.04 | [16] 0.952 | [17] 0.936 | [18] 0.894 | [19] 1.01 | [20] 0.931
active: [14] 0.783

CC1(C)C(C(=O)OC(C#N)c2cccc(Oc3ccccc3)c2)C1(C)C (stereo not given)
inactive: [1] 0.879 | [2] 0.995 | [3] 0.991 | [4] 0.996 | [5] 0.946 | [6] 0.986 | [7] 1.01 | [8] 0.951 | [9] 1.01 | [10] 0.995 | [11] 1.03 | [12] 1.01 | [13] 0.988 | [14] 1 | [15] 0.928 | [16] 0.909 | [17] 1.04 | [18] 0.959 | [19] 1.15 | [20] 0.965

CCOC(=O)CCN(Cc1ccccc1)SN(C)C(=O)O/N=C(/C)SC
inactive: [1] 0.948 | [2] 0.993 | [3] 0.979 | [4] 1.04 | [5] 1.09 | [6] 0.991 | [7] 1.09 | [8] 1.03 | [9] 1.01 | [10] 1.02 | [11] 0.985 | [12] 0.995 | [13] 0.988 | [14] 1.08 | [15] 0.837 | [16] 0.909 | [17] 1.02 | [18] 1.08 | [19] 1.02 | [20] 0.99

CC1(C)CCC(Cc2ccc(Cl)cc2)C1(O)Cn1cncn1 (stereo not given)
inactive: [1] 1.01 | [2] 0.874 | [3] 0.925 | [4] 0.98 | [5] 1.35 | [6] 0.93 | [7] 0.937 | [8] 1.03 | [9] 0.973 | [10] 0.95 | [11] 0.982 | [12] 0.971 | [13] 0.98 | [14] 0.8 | [15] 1.08 | [16] 0.976 | [17] 1.02 | [18] 0.823 | [19] 0.927 | [20] 0.918

ClC1C(Cl)C(Cl)C(Cl)C(Cl)C1Cl (mixture of isomers)
inactive: [1] 0.921 | [2] 0.981 | [3] 0.932 | [4] 1.01 | [5] 0.826 | [6] 0.986 | [7] 0.916 | [8] 0.921 | [9] 0.982 | [10] 1 | [11] 1.03 | [12] 1.01 | [13] 0.981 | [14] 0.936 | [15] 0.966 | [16] 1.08 | [17] 1 | [18] 0.935 | [19] 1.04 | [20] 0.949

CS(=O)(=O)c1ccc(C(=O)C2C(=O)CCCC2=O)c(Cl)c1
inactive: [1] 0.92 | [2] 1.01 | [3] 1.01 | [4] 1.01 | [5] 1.04 | [6] 1.01 | [7] 1 | [8] 0.967 | [9] 1.11 | [10] 1.05 | [11] 0.974 | [12] 1.01 | [13] 1.03 | [14] 0.916 | [15] 1.05 | [16] 1.09 | [17] 1.03 | [18] 1.04 | [19] 1.04 | [20] 1.01

CCC(CC)Nc1c([N+](=O)[O-])cc(C)c(C)c1[N+](=O)[O-]
inactive: [1] 1.03 | [2] 0.888 | [3] 0.942 | [4] 0.91 | [5] 0.86 | [6] 0.96 | [7] 0.954 | [8] 1 | [9] 0.962 | [10] 0.909 | [11] 0.982 | [12] 0.987 | [13] 0.947 | [14] 0.979 | [15] 0.93 | [16] 0.858 | [17] 0.935 | [18] 1.11 | [19] 0.974 | [20] 0.942

CCOCn1c(-c2ccc(Cl)cc2)c(C#N)c(Br)c1C(F)(F)F
inactive: [1] 1.07 | [2] 0.902 | [3] 0.956 | [4] 0.945 | [5] 0.914 | [6] 0.95 | [7] 0.943 | [8] 1.04 | [9] 0.816 | [10] 0.926 | [11] 1.02 | [12] 0.99 | [13] 0.99 | [14] 1.03 | [15] 1.05 | [16] 0.904 | [17] 0.992 | [18] 0.951 | [19] 0.924 | [20] 0.834

CCC1(C(=O)NC(C)c2ccc(Cl)cc2)C(C)C1(Cl)Cl (stereo not given)
active: [19] 0.641
inactive: [1] 1.18 | [2] 0.963 | [3] 0.985 | [4] 0.884 | [5] 0.958 | [6] 0.909 | [7] 0.881 | [8] 0.969 | [9] 0.969 | [10] 0.942 | [11] 0.97 | [12] 0.964 | [13] 1 | [14] 1 | [15] 0.886 | [16] 0.871 | [17] 0.955 | [18] 0.851 | [20] 0.91

CSc1nnc(C(C)(C)C)c(=O)n1N
inactive: [1] 0.996 | [2] 1.07 | [3] 1.01 | [4] 1.02 | [5] 1.06 | [6] 0.996 | [7] 1.02 | [8] 1.09 | [9] 1.03 | [10] 1 | [11] 1.07 | [12] 1.04 | [13] 1.01 | [14] 0.997 | [15] 1.03 | [16] 1.06 | [17] 1.03 | [18] 1.05 | [19] 1.02 | [20] 1.01

OC(Cc1ccccc1Cl)(Cn1cncn1)C1(Cl)CC1 (stereo not given)
inactive: [1] 0.867 | [2] 0.974 | [3] 0.963 | [4] 1.01 | [5] 0.966 | [6] 0.985 | [7] 0.971 | [8] 1.01 | [9] 0.958 | [10] 0.953 | [11] 0.963 | [12] 0.993 | [13] 0.941 | [14] 0.849 | [15] 0.897 | [16] 1.16 | [17] 1.02 | [18] 0.95 | [19] 1.01 | [20] 0.977

OC[C@@H](O)[C@H]1O[C@@H]2O[C@H](C(Cl)(Cl)Cl)O[C@@H]2[C@H]1O (mixture of isomers)
inactive: [1] 0.979 | [2] 1.02 | [3] 0.978 | [4] 1.04 | [5] 0.952 | [6] 1.01 | [7] 1.04 | [8] 0.969 | [9] 1.03 | [10] 0.975 | [11] 0.988 | [12] 0.99 | [13] 0.986 | [14] 1.05 | [15] 0.83 | [16] 1.03 | [17] 0.943 | [18] 1.06 | [19] 0.903 | [20] 0.999

OCC(O)CCl (stereo not given)
inactive: [1] 1.01 | [2] 1.01 | [3] 0.998 | [4] 1.01 | [5] 1.02 | [6] 0.984 | [7] 1 | [8] 0.965 | [9] 1.01 | [10] 1.01 | [11] 0.999 | [12] 0.947 | [13] 1 | [14] 1 | [15] 0.987 | [16] 0.993 | [17] 0.978 | [18] 1.01 | [19] 1.02 | [20] 0.991

COP(=S)(NC(C)C)Oc1ccccc1C(=O)OC(C)C (stereo not given)
active: [19] 0.53
inactive: [1] 1.07 | [2] 0.991 | [3] 0.93 | [4] 0.942 | [5] 1.04 | [6] 0.907 | [7] 0.872 | [8] 1.02 | [9] 1.01 | [10] 1.01 | [11] 1.03 | [12] 1.02 | [13] 0.988 | [14] 0.92 | [15] 1.08 | [16] 0.984 | [17] 0.962 | [18] 1.07 | [20] 0.931

Cc1ccccc1CO[C@@H]1C[C@@]2(C(C)C)CC[C@]1(C)O2 (mixture of isomers)
inactive: [1] 1.08 | [2] 0.955 | [3] 0.967 | [4] 0.977 | [5] 1.02 | [6] 1.01 | [7] 0.997 | [8] 1.03 | [9] 1.04 | [10] 1.01 | [11] 1 | [12] 1.02 | [13] 0.961 | [14] 1.14 | [15] 1.02 | [16] 0.96 | [17] 1.01 | [18] 1.04 | [19] 0.887 | [20] 1
